# Calls of active or inactive are those of the source. How the source made its calls: active means hit-call score of the fitted dose curve at least 0.9, where 1 is the maximum; inactive means score below 0.9.
# Columns and labels:
# Conditions in all cases: mRNA level, 48 h; actives raise or lower the signal
# CYP2C9 (gene 1559) = assay: LTEA_HepaRG_CYP2C9: Life Technologies and Expression Analysis (LTEA) Assay for CYP2C9 using HepaRG (AID 2283484)
# Outline: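 CYP2C9 transcript level, quantified by TaqMan qRT-PCR against three housekeeping genes, was fitted bidirectionally relative to 0.5% DMSO. HepaRG cultures were treated 48 h, in duplicate, at eight half-log concentrations topping at 100 uM.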
# CYP2E1 (gene 1571) = assay: LTEA_HepaRG_CYP2E1: Life Technologies and Expression Analysis (LTEA) Assay for CYP2E1 using HepaRG (AID 2283485)
# Outline: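 CYP2E1 transcript measured by Fluidigm qRT-PCR against three housekeeping genes in human HepaRG cells treated 48 h (top 100 uM, half-log steps, 0.5% DMSO vehicle). Gain or loss fitted relative to DMSO baseline.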
# CYP4A11 (gene 1579) = assay: LTEA_HepaRG_CYP4A11: Life Technologies and Expression Analysis (LTEA) Assay for CYP4A11 using HepaRG (AID 2283486)
# Outline: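 Differentiated HepaRG cells, serum-free induction medium, exposed 48 h in duplicate to 8-point half-log series from 100 uM in 0.5% DMSO. CYP4A11 mRNA measured by qRT-PCR, normalized to ACTB, GAPDH, POLR2A; bidirectional fit versus DMSO.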
# [1] = read-out: Cytochrome P450 3A4 (Homo sapiens) (UniProt P08684); assay: LTEA_HepaRG_CYP3A4: Life Technologies and Expression Analysis (LTEA) Assay for CYP3A4 using HepaRG (AID 2283487)
# Outline: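 HepaRG, 48 h exposure, 8-pt CRC from 100 uM (half-log), 0.5% DMSO, duplicates; serum-free induction medium. Readout: CYP3A4 mRNA, qRT-PCR, ACTB/GAPDH/POLR2A normalization. Bidirectional fit vs DMSO.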
# [2] = read-out: DNA damage-inducible transcript 3 (DDIT3), DDIT3 (gene 1649); assay: LTEA_HepaRG_DDIT3: Life Technologies and Expression Analysis (LTEA) Assay for DNA damage-inducible transcript 3 (DDIT3) using HepaRG (AID 2283488)
# Outline: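 DDIT3 transcript was quantified by qRT-PCR with ACTB/GAPDH/POLR2A normalization after 48 h chemical treatment of differentiated HepaRG cells in 0.5% DMSO. Dosing was eight-point, half-log, top 100 uM, duplicate wells. Curves fitted bidirectionally versus DMSO.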
# [3] = read-out: Pro-epidermal growth factor (Homo sapiens) (UniProt P01133); assay: LTEA_HepaRG_EGF: Life Technologies and Expression Analysis (LTEA) Assay for Epidermal growth factor (EGF) using HepaRG (AID 2283489)
# Outline: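 Differentiated human HepaRG cells, plated 48 h then switched to serum-free induction medium, were exposed for 48 h to test chemicals (8-point half-log series, top 100 uM, 0.5% DMSO). EGF mRNA was quantified by qRT-PCR, normalized to ACTB, GAPDH, POLR2A.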
# [4] = read-out: Early growth response protein 1 (EGR1) transcription factor, EGR1 (gene 1958); assay: LTEA_HepaRG_EGR1: Life Technologies and Expression Analysis (LTEA) Assay for Early growth response protein 1 (EGR1) transcription factor using HepaRG (AID 2283490)
# Outline: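 EGR1 transcript levels quantified by qRT-PCR (Fluidigm arrays) against three housekeeping genes after 48 h chemical exposure of HepaRG cells. Eight-point half-log series topping at 100 uM, 0.5% DMSO vehicle, analyzed for gain or loss.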
# [5] = read-out: Ezrin (EZR), EZR (gene 7430); assay: LTEA_HepaRG_EZR: Life Technologies and Expression Analysis (LTEA) Assay for Ezrin (EZR) using HepaRG (AID 2283491)
# Outline: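 Read-out is EZR transcript level by qRT-PCR, normalized to three housekeeping genes and fitted bidirectionally against the DMSO control. Human HepaRG cells received test chemicals for 48 h at eight half-log concentrations up to 100 uM in 0.5% DMSO.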
# [6] = read-out: Cytochrome P450 3A7 (Homo sapiens) (UniProt P24462); assay: LTEA_HepaRG_CYP3A7: Life Technologies and Expression Analysis (LTEA) Assay for CYP3A7 using HepaRG (AID 2283492)
# Outline: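 HepaRG cells plated 48 h, then dosed in serum-free induction medium for 48 h at 8 concentrations (top 100 uM, half-log steps, 0.5% DMSO). CYP3A7 mRNA by qRT-PCR, normalised to ACTB/GAPDH/POLR2A; bidirectional fit versus DMSO.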
# CYP3A5 (gene 1577) = assay: LTEA_HepaRG_CYP3A5: Life Technologies and Expression Analysis (LTEA) Assay for CYP3A5 using HepaRG (AID 2283493)
# Outline: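 mRNA levels were quantified by qRT-PCR on Fluidigm arrays and normalized to three housekeeping genes. Differentiated HepaRG cells received 48 h exposure (top 100 uM, half-log steps, 0.5% DMSO vehicle, duplicate); bidirectional fitting versus DMSO.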
# [7] = read-out: Fatty Acid-Binding Protein 1 (FABP1), FABP1 (gene 2168); assay: LTEA_HepaRG_FABP1: Life Technologies and Expression Analysis (LTEA) Assay for Fatty Acid-Binding Protein 1 (FABP1) using HepaRG (AID 2283494)
# Outline: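 FABP1 expression by TaqMan qRT-PCR, normalised to three housekeeping genes, in HepaRG cells after 48 h chemical treatment. Eight-point half-log series topping at 100 uM in 0.5% DMSO, duplicates; gain or loss fitted relative to vehicle.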
# [8] = read-out: Cytochrome P450 4A22 (Homo sapiens) (UniProt Q5TCH4); assay: LTEA_HepaRG_CYP4A22: Life Technologies and Expression Analysis (LTEA) Assay for Cytochrome P450 4A22 (CYP4A22) using HepaRG (AID 2283495)
# Outline: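 qRT-PCR of CYP4A22 mRNA (Fluidigm TaqMan, normalized to three housekeeping genes) after 48 h chemical exposure of HepaRG cells; 8-point half-log series, top 100 uM, 0.5% DMSO vehicle. Bidirectional curve fitting vs DMSO baseline.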
# [9] = read-out: Cytochrome P450 7A1 (Homo sapiens) (UniProt P22680); assay: LTEA_HepaRG_CYP7A1: Life Technologies and Expression Analysis (LTEA) Assay for Cytochrome P450 7A1 (CYP7A1) using HepaRG (AID 2283496)
# Outline: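 HepaRG, 48 h exposure, 8-pt half-log series from 100 uM, 0.5% DMSO vehicle, duplicates. Readout: TaqMan qRT-PCR mRNA vs three housekeeping genes; bidirectional curve fit against DMSO baseline.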
# [10] = read-out: Glutathione S-Transferase (GSTA2), GSTA2 (gene 2939); assay: LTEA_HepaRG_GSTA2: Life Technologies and Expression Analysis (LTEA) Assay for Glutathione S-Transferase (GSTA2) using HepaRG (AID 2283497)
# Outline: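 GSTA2 transcript levels came from Fluidigm TaqMan qRT-PCR normalized to three housekeeping genes, fitted in both directions against DMSO. HepaRG cultures received chemicals for 48 h in serum-free induction medium (0.5% DMSO), 8 half-log concentrations up to 100 uM, duplicate.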
# [11] = read-out: Glutamate-cysteine ligase catalytic (GCLC), GCLC (gene 2729); assay: LTEA_HepaRG_GCLC: Life Technologies and Expression Analysis (LTEA) Assay for Glutamate-cysteine ligase catalytic (GCLC) using HepaRG (AID 2283498)
# Outline: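 Expression by TaqMan qRT-PCR, normalized to three housekeeping genes (ACTB, GAPDH, POLR2A), with up- or down-regulation fitted against DMSO. HepaRG cells dosed in duplicate for 48 h with 8 half-log concentrations up to 100 uM, vehicle 0.5% DMSO.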
# [12] = read-out: growth arrest and DNA damage 45 (GADD45G), GADD45G (gene 10912); assay: LTEA_HepaRG_GADD45G: Life Technologies and Expression Analysis (LTEA) Assay for growth arrest and DNA damage 45 (GADD45G) using HepaRG (AID 2283499)
# Outline: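 Differentiated human HepaRG cells in serum-free induction medium were exposed for 48 h to 8 half-log concentrations up to 100 uM in 0.5% DMSO, in duplicate. GADD45G mRNA was measured by TaqMan qRT-PCR, normalised to ACTB, GAPDH and POLR2A, and fitted bidirectionally against DMSO.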
# [13] = read-out: Glutamate-cysteine ligase regulatory (GCLM), GCLM (gene 2730); assay: LTEA_HepaRG_GCLM: Life Technologies and Expression Analysis (LTEA) Assay for Glutamate-cysteine ligase regulatory (GCLM) using HepaRG (AID 2283500)
# Outline: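 GCLM expression quantified by qRT-PCR, normalized to three housekeeping genes, after 48 h chemical treatment of HepaRG cells in duplicate at 8 concentrations (top 100 uM, half-log steps, 0.5% DMSO). Changes fitted both directions against vehicle.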
# [14] = read-out: Glutathione S-transferase M3 (GSTM3), GSTM3 (gene 2947); assay: LTEA_HepaRG_GSTM3: Life Technologies and Expression Analysis (LTEA) Assay for Glutathione S-transferase M3 (GSTM3) using HepaRG (AID 2283501)
# Outline: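 Differentiated HepaRG cells in serum-free induction medium were exposed in duplicate for 48 h to 8 half-log concentrations up to 100 uM in 0.5% DMSO. GSTM3 mRNA was measured by TaqMan qRT-PCR, normalized to ACTB/GAPDH/POLR2A, and fitted bidirectionally versus DMSO.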
# [15] = read-out: Heat shock 70 kDa protein 1 (HSPA1A), gene 3303; assay: LTEA_HepaRG_HSPA1A: Life Technologies and Expression Analysis (LTEA) Assay for Heat shock 70 kDa protein 1 (HSPA1A) using HepaRG (AID 2283502)
# Outline: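 HSPA1A expression measured by qRT-PCR with ACTB/GAPDH/POLR2A normalization; curves fitted in both directions relative to DMSO vehicle. Exposure: 48 h in HepaRG cells, duplicate 8-point half-log series from 100 uM, 0.5% DMSO, serum-free induction medium.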
# [16] = read-out: Hypoxia-inducible factor 1-alpha (Homo sapiens) (UniProt Q16665); assay: LTEA_HepaRG_HIF1A: Life Technologies and Expression Analysis (LTEA) Assay for Hypoxia-inducible factor 1 (HIF1A) Trancription factor using HepaRG (AID 2283503)
# Outline: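 HIF1A transcript level read by qRT-PCR (ACTB, GAPDH, POLR2A normalization) after 48 h chemical exposure of HepaRG cultures. Eight half-log concentrations, top 100 uM, 0.5% DMSO vehicle, duplicates; bidirectional curve fit against DMSO baseline.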
# Chain of Cytochrome P450 3A4 (Homo sapiens) (P08684 whole entry, looked up): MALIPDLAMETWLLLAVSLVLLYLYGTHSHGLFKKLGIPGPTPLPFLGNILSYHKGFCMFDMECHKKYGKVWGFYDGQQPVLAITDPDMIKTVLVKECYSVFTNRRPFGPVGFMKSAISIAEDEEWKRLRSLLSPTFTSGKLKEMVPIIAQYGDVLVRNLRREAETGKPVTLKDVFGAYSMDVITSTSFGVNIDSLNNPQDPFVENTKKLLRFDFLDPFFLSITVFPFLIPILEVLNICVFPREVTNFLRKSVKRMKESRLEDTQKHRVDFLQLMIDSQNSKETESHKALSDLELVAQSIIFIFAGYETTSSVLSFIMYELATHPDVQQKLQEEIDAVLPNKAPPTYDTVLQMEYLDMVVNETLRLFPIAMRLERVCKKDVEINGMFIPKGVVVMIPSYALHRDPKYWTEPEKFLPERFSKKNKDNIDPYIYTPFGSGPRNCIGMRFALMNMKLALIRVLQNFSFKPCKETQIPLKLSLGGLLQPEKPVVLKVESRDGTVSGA
# Chain of Hypoxia-inducible factor 1-alpha (Homo sapiens) (Q16665 whole entry, looked up): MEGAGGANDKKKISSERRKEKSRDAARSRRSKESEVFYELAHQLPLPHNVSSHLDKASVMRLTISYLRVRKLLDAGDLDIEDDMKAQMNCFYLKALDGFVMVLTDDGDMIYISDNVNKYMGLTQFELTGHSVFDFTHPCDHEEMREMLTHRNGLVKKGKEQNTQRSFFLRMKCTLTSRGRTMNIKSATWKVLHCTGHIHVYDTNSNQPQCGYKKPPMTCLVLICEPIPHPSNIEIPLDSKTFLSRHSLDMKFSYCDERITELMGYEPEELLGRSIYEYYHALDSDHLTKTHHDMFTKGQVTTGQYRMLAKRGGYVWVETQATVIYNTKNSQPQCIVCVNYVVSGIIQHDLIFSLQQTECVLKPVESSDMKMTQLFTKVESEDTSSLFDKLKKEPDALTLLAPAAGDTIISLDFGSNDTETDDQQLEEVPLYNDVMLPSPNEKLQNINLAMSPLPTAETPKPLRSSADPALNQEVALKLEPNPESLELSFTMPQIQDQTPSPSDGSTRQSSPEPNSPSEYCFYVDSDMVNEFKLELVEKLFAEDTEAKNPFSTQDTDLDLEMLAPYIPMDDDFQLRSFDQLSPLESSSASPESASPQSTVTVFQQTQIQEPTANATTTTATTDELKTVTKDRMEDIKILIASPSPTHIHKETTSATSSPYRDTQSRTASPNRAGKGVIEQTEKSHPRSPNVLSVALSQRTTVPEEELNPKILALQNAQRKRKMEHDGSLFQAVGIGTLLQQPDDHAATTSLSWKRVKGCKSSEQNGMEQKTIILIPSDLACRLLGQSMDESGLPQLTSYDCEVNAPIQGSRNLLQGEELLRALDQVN
# Chain of Cytochrome P450 3A7 (Homo sapiens) (P24462 whole entry, looked up): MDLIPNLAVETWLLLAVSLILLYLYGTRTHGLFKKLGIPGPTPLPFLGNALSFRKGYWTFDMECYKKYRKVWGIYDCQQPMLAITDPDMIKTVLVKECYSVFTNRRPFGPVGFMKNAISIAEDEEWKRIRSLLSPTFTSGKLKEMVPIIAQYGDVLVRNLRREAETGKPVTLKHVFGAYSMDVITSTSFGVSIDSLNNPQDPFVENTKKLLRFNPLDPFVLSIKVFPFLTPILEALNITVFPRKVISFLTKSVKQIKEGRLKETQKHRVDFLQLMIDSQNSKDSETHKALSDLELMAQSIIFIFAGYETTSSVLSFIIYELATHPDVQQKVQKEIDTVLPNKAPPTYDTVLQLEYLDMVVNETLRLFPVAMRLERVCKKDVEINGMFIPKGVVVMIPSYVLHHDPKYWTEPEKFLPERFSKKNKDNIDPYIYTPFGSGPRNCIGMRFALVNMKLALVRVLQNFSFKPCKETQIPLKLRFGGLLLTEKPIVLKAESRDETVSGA
structure (smiles),measurement,setting,value
CNC(=O)ON=C(C)SC,outcome,CYP2C9 (gene 1559),inactive
same,outcome,CYP2E1 (gene 1571),inactive
same,outcome,CYP4A11 (gene 1579),inactive
same,outcome,[1],inactive
same,outcome,[2],inactive
same,outcome,[3],inactive
same,outcome,[4],inactive
same,outcome,[5],inactive
same,outcome,[6],inactive
same,outcome,CYP3A5 (gene 1577),inactive
same,outcome,[7],inactive
same,outcome,[8],inactive
same,outcome,[9],inactive
same,outcome,[10],inactive
same,outcome,[11],inactive
same,outcome,[12],inactive
same,outcome,[13],inactive
same,outcome,[14],inactive
same,outcome,[15],inactive
same,outcome,[16],inactive
CC(Oc1cccc(Cl)c1)C(=O)O (configuration not stated),AC50,CYP2C9 (gene 1559),2.04 µM (active)
same,AC50,CYP2E1 (gene 1571),4.01 µM (active)
same,outcome,CYP4A11 (gene 1579),inactive
same,AC50,[1],10 µM (active)
same,outcome,[2],inactive
same,outcome,[3],inactive
same,outcome,[4],inactive
same,outcome,[5],inactive
same,AC50,[6],14.2 µM (active)
same,outcome,CYP3A5 (gene 1577),inactive
same,outcome,[7],inactive
same,outcome,[8],inactive
same,outcome,[9],inactive
same,outcome,[10],inactive
same,outcome,[11],inactive
same,outcome,[12],inactive
same,outcome,[13],inactive
same,outcome,[14],inactive
same,outcome,[16],inactive
COP(=O)(OC)SCn1c(=O)oc2cc(Cl)cnc21,AC50,CYP2C9 (gene 1559),36.9 µM (active)
same,outcome,CYP2E1 (gene 1571),inactive
same,AC50,CYP4A11 (gene 1579),36.2 µM (active)
same,AC50,[1],37.3 µM (active)
same,outcome,[2],inactive
same,outcome,[3],inactive
same,outcome,[4],inactive
same,outcome,[5],inactive
same,AC50,[6],50 µM (active)
same,AC50,CYP3A5 (gene 1577),37.8 µM (active)
same,outcome,[7],inactive
same,AC50,[8],46.7 µM (active)
same,outcome,[9],inactive
same,AC50,[10],65 µM (active)
same,outcome,[11],inactive
same,outcome,[12],inactive
same,outcome,[13],inactive
same,outcome,[14],inactive
same,outcome,[15],inactive
same,outcome,[16],inactive
Cc1cc(C2CC2)nc(Nc2ccccc2)n1,outcome,CYP2C9 (gene 1559),inactive
same,outcome,CYP2E1 (gene 1571),inactive
same,outcome,CYP4A11 (gene 1579),inactive
same,outcome,[1],inactive
same,outcome,[2],inactive
same,outcome,[4],inactive
same,outcome,[5],inactive
same,outcome,[6],inactive
same,outcome,CYP3A5 (gene 1577),inactive
same,outcome,[7],inactive
same,outcome,[8],inactive
same,outcome,[9],inactive
same,outcome,[10],inactive
same,outcome,[11],inactive
same,AC50,[12],29.7 µM (active)
same,outcome,[13],inactive
same,outcome,[14],inactive
same,outcome,[15],inactive
same,outcome,[16],inactive
CSc1nc(NC(C)C)nc(NC(C)C)n1,AC50,CYP2C9 (gene 1559),85.9 µM (active)
same,AC50,CYP2E1 (gene 1571),39.1 µM (active)
same,AC50,CYP4A11 (gene 1579),31 µM (active)
same,AC50,[1],1.46 µM (active)
same,outcome,[2],inactive
same,outcome,[3],inactive
same,outcome,[4],inactive
same,outcome,[5],inactive
same,AC50,[6],1.17 µM (active)
same,outcome,CYP3A5 (gene 1577),inactive
same,AC50,[7],44.1 µM (active)
same,AC50,[8],24.3 µM (active)
same,AC50,[9],50 µM (active)
same,AC50,[10],81.6 µM (active)
same,outcome,[11],inactive
same,AC50,[12],64.7 µM (active)
same,outcome,[13],inactive
same,outcome,[14],inactive
same,outcome,[15],inactive
same,outcome,[16],inactive
CCc1cccc(C)c1N(C(=O)CCl)C(C)COC (configuration not stated),outcome,CYP2C9 (gene 1559),inactive
same,AC50,CYP2E1 (gene 1571),50 µM (active)
same,outcome,CYP4A11 (gene 1579),inactive
same,AC50,[1],11.3 µM (active)
same,outcome,[2],inactive
same,outcome,[3],inactive
same,outcome,[4],inactive
same,outcome,[5],inactive
same,outcome,[6],inactive
same,outcome,CYP3A5 (gene 1577),inactive
same,AC50,[7],37.9 µM (active)
same,outcome,[9],inactive
same,AC50,[10],18 µM (active)
same,outcome,[11],inactive
same,outcome,[12],inactive
same,outcome,[13],inactive
same,outcome,[14],inactive
same,outcome,[15],inactive
same,outcome,[16],inactive

# Source: PubChem BioAssay (EPA / NIEHS)
